A selection: hits, their analogues and other compounds. The true share with any hit is near 4%.
ADAM10 inh: inhibits human ADAM10; AID 720582; inhibition, % at 7 µM; 370,000 compounds, 0.62% hits; recombinant ADAM10, EDANS/DABCYL FRET peptide cleavage, 3 h; O14672;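 active means inhibition above a per-campaign cutoff equal to the mean of compounds falling between control-based bounds plus 3 SD, cut at about 20% in these data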;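 further: 0% = DMSO wells while the 100% control is not disclosed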
Target sequence (O14672 214-748 limits assumed): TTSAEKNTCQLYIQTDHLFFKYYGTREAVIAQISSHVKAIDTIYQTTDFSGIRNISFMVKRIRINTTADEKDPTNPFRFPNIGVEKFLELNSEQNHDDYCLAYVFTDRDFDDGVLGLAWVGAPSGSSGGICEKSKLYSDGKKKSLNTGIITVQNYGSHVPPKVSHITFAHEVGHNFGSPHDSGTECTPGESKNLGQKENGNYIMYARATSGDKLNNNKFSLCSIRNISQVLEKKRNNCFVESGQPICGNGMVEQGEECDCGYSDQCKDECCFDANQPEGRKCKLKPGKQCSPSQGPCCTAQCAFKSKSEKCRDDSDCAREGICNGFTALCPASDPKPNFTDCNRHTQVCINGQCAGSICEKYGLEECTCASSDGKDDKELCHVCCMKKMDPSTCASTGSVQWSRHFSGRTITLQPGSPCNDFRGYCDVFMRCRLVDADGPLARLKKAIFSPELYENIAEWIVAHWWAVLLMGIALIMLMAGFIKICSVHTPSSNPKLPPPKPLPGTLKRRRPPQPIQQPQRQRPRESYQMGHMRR
NR3A LBD binder: modulators (binders) of human NR3A ligand-binding domain; Tm shift relative to glycine control, % at 25 µM; NR3A LBD differential scanning fluorimetry, Tm shift; 0% = protein alone, 100% = glycine-bound protein; 340,000 compounds, 2.5% hits;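 active means melting temperature shift of at least 10% of the positive control shift, at one fixed dose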
aDG glyco up: alpha-DG glycosylation activation; Pro5-aDG cells, alpha-DG glycosylation AlphaScreen (IIH6); 0% Pro5, 100% B10-LARGE cell signal; activation, % at 10 µM; 360,000 compounds, 0.22% hits; AID 624168;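 active means activation of at least 8% versus controls, or a plate z-score of at least 8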;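 further: Pro5 are CHO cells carrying HIG-tagged alpha-DG that lacks glycosylation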
ADAM17 inh: inhibits human ADAM17; inhibition, % at 6.95 µM; recombinant ADAM17, EDANS/DABCYL FRET peptide cleavage; 370,000 compounds, 0.83% hits;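 active means inhibition above the mean of compounds lying between control limits plus 3 SD, set per campaign, cut at about 8.5% in these data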;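 further: 0% = DMSO-only wells as the low control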
FAS TE block: blocks the thioesterase domain of human fatty acid synthase. inhibition, % at 15 µM. 360,000 compounds, 0.67% hits. recombinant FAS-TE, OMFH fluorogenic substrate, fluorescence endpoint;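 active means compounds whose normalised, plate-corrected inhibition of enzyme fluorescence in the single-dose primary screen is 50% or more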;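 further: 0% = DMSO with enzyme and 100% = substrate without enzyme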
Starred values were filed as active, the others as inactive; i = inactive; nt = not tested or not shown.

SMILES	ADAM10 inh	NR3A LBD binder	aDG glyco up	ADAM17 inh	FAS TE block
Cc1ccc(-n2nc(C(=O)O)c3ccccc3c2=O)cc1C	9	0	0	0	-11
Nc1nc2n(n1)C(c1cccs1)CC(c1ccc(Br)cc1)N2 (configuration not stated)	-406	3	0	-84	1
CCC1(C)Nc2ccccc2C(=O)N1O (configuration not stated)	-300	-1	0	-91	-6
O=C(O)c1cc(NC(=O)c2ccc3c(c2)C(=O)N(Cc2ccccc2)C3=O)cc(C(=O)O)c1	-8	14*	0	-3	11
Cc1ccc(-c2[nH]nc(N)c2N=Nc2cccc(Cl)c2C)cc1	7	28*	0	4	20
c1ccc(Nc2nnc(-c3cccc4ccccc34)o2)cc1	-12	15*	0	-4	-2
CCCCc1ccc(NC(=S)Nc2ccc(Nc3ccc(OC)cc3)cc2)cc1	9	12*	0	4	23
c1ccc(-c2nc3ccccn3c2-c2ccccc2)cc1	-149	-1	0	-62	15
C/C(=N\NC(=O)c1c([N+](=O)[O-])c(C)nn1C)c1ccc(NC(=O)c2ccc(C)o2)cc1	-2	1	0	-2	-1
COc1ccc(OC)c(NC(=O)c2cc3oc4ccccc4c3cc2O)c1	-11	130*	0	-7	1
O=C(Nc1ccc(Cl)cc1)C1=Cc2ccccc2OC1	5	20*	0	7	18
C#CCOCCOCCOCCNc1nc(N2CCN(C(=O)CCCCCCCCCCNC(=O)[C@H]([C@@H](C)CC)n3cc(CCCCCN)nn3)CC2)nc(N2CCN(C(=O)CCCCCCCCCCNC(=O)[C@H](CO)n3cc(CCCCCN)nn3)CC2)n1	nt	28*	0	nt	-31
O=C(/C=C/Nc1ccc(F)cc1)c1ccco1	2	15*	0	1	-2
CCN(CC)c1ccc(NC(=O)CN2CCN(S(=O)(=O)c3cc(Cl)ccc3OC)CC2)cc1	8	-7	2	5	18
O=C(CSc1nc2ccccc2[nH]1)c1c[nH]c2ccccc12	4	14*	0	-7	-5
O=C(Nc1cccc(Cl)c1)c1nc[nH]c1C(=O)NCCCCNC(=O)c1[nH]cnc1C(=O)Nc1cccc(Cl)c1	-4	-1	0	-4	1
O=C(Nc1ccc(O)cc1)c1cccc(Oc2ccc([N+](=O)[O-])cc2)c1	8	32*	0	4	9
COc1ccc(CCNC(=O)c2oc3ccccc3c2C)cc1	1	-32	0	-6	27
Cc1nc2ccc(NC(=O)c3nn(C(C)C)c(=O)c4ccccc34)cc2s1	6	17*	0	2	3
O=C(CCCN1C(=O)S/C(=C\c2ccccc2)C1=O)NNC(=O)c1ccccc1O	1	0	1	-4	8
O=C(Nc1nc2ccccc2s1)C1CC(=O)N(c2ccc(Br)cc2)C1 (configuration not stated)	19	16*	0	8	19
COc1cccc(S(=O)(=O)NCc2ccc(C(=O)N3CCN(c4ccccc4OC)CC3)cc2)c1	6	nt	0	4	2
COc1ccc(-c2nn(-c3ccccc3)cc2/C=N/NC(N)=S)cc1OC	-6	19*	0	0	11
O=C(Nc1ccc(O)cc1)/C(=C\C=C\c1ccccc1)NC(=O)c1ccccc1	2	27*	0	3	15
CCOCCOC(=O)c1[nH]c2c(c1C)C(=O)CC(c1cccs1)C2 (configuration not stated)	-11	1	0	-4	-5
SMILES	ADAM10 inh	NR3A LBD binder	aDG glyco up	ADAM17 inh	FAS TE block
N/C(=N\c1nc2c(c(=O)[nH]1)CCCC2)Nc1ccccc1	-3	-1	0	-2	-5
C=CCN1C(=O)[C@@H](CC(=O)NCCCN2CCCC2=O)[C@]2(C(=O)OCC)CCCCC/C=C/12	-1	nt	nt	-1	nt
Cc1cccc(C(=O)Nc2ccc(NC(=O)c3ccccc3)cc2)c1	19	-3	0	1	7
O=C1C(=O)c2ccccc2C(O)=C1CCCCl	nt	-1	3.8*	nt	-5
Cc1onc(-c2ccccc2)c1C(=O)N1CCCC(C(F)(F)F)C1 (configuration not stated)	-1	-2	0	-3	-2
C=CC[C@@H](CC(=O)N(CCO)Cc1ccccc1)C(=O)N[C@H](COC(=O)[C@@H](CC=C)Cc1ccc(F)cc1)Cc1ccccc1	33*	1	1	14*	20
Cc1ccc([C@@H]2[C@@H]3C(=O)N(c4ccccc4)C(=O)[C@@H]3[C@]3(Cc4ccccc4)C(=O)N(CC4CC4)CC(=O)N23)o1	7	18*	0	-2	-8
NS(=O)(=O)c1ccc(N/N=C/c2ccc(O)cc2O)c([N+](=O)[O-])c1	1	30*	0	-4	11
O=C(N/N=C/c1ccc(OC(=O)c2ccco2)cc1)c1ccccn1	-2	14*	0	-5	1
Cc1cc(-c2csc(N)n2)c(C)n1CCc1ccccc1	-11	-2	1	2	-131
Cc1ccc(-c2cc(C(=O)N/N=C/C=C/c3ccccc3)n[nH]2)s1	-1	19*	0	-1	-2
CC1CCN(S(=O)(=O)c2ccc(C(=O)Nc3ccccc3-c3nc4ccccc4[nH]3)cc2)CC1	17	31*	0	1	42
COc1cc(/C=C2/SC(=O)N(CC(=O)N3CCCC3)C2=O)ccc1Oc1ccc([N+](=O)[O-])cn1	-3	13*	0	1	14
Cc1ccc(/C=C/C(=O)OCC(=O)Nc2ccc3[nH]c(=O)[nH]c3c2)o1	-1	2	0	-3	-5
N#C/C(=N\Nc1cccc(C(F)(F)F)c1)C(=O)c1ccsc1	18	16*	0	5	12
CC(C)(C)NC(=O)NC(=O)Cn1ccsc1=N	-7	-2	0	-4	-13
Cc1nc(N2C(=O)C(=O)/C(=C(/O)c3ccccc3)C2c2ccco2)sc1C (configuration not stated)	7	0	0	1	-4
COc1ccc2oc3cc(Cl)ccc3c(=O)c2c1	-196	nt	0	-55	2
OCC1(Cc2ccc(Cl)cc2)CCN(Cc2ccc(F)c(F)c2)CC1	4	1	0	-4	0
O=C(CSc1ccc(-c2nc3ccccc3[nH]2)cn1)Nc1ccc2c(c1)OCCO2	nt	29*	0	nt	-1
CC1CCN(S(=O)(=O)c2nnc(NC(=O)c3cccc(Cl)c3)s2)CC1	-3	14*	1	-2	8
CC(C)(C)OC(=O)N1CCC(NC(=O)c2[nH]cnc2C(=O)Nc2ccc(Br)cc2F)CC1	-4	nt	0	0	0
C/C(N)=C(/C#N)C(=O)COC(=O)c1cc(-c2ccc(Br)cc2)nc2ccccc12	-13	18*	0	-1	28
O=C(O)Cc1ccc(NC(=O)c2ccc3c(c2)C(=O)N(Cc2ccccc2)C3=O)cc1	-5	nt	0	-1	-53
